Results published in PubChem BioAssay (NCATS).
Records with an inconclusive call do not appear. Active and inactive are the calls of the source. Unless noted, calls follow the shape of the dose curve; as a rule, active = well fitted curve in either direction with a large enough effect (not every such curve was filed as active); inconclusive = small, poorly fitted or top-dose-only effect, or another doubt; inactive = flat fitted curve, though single readings scatter.

How the values were obtained:
[1] = NFAT Signaling Pathway (AID 444); conditions: Jurkat NFAT-bla M1, carbachol, beta-lactamase ratio, 5 h; at 17.2 µM (top of the series) unless noted;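 also: carbachol stimulus at about its EC50 of 1 µM final; % is scaled to controls: 0 for no effect and ±100 for the full control effect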
How it was run: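 Jurkat cells carrying an NFAT-driven β-lactamase reporter and co-transfected muscarinic M1 receptor were treated with compound plus carbachol (1 uM final, an EC50 level) for 5 h at 37 °C. CCF4 loading followed for 1 h at RT; 460/530 nm ratio gave %activity.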

[2] = Stat Signaling Pathway (AID 446); conditions: ME-180 SIE beta-lactamase reporter, IL-6 stimulated, 5 h; at 17.2 µM (top of the series) unless noted;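 also: ME-180 cervical cancer cells given 40 pM IL-6 alongside compound; SIE-controlled beta-lactamase reporter measured as 460/530 nm FRET emission ratio; % is scaled to controls: 0 for no effect and ±100 for the full control effect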
How it was run: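 ME-180 cells carrying a SIE-driven beta-lactamase reporter are stimulated with 40 pM IL-6 for 5 h at 37C in the presence of compound. The 460/530 nm FRET substrate ratio is read after 2.5 h at RT. Data are normalised to 300 pM IL-6 and to 125 nM JAK inhibitor controls.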

[3] = target: Glucocorticoid receptor (Homo sapiens) (UniProt P04150); experiment: GR-GFP Redistribution (AID 450;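 active = compounds whose dose series gives a full or clear partial fitted curve of increased nuclear translocation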; also: potency is read from the fitted curve at half-maximal effect)
Glucocorticoid receptor (Homo sapiens), sequence (P04150 whole entry, looked up, the tested form may be a part): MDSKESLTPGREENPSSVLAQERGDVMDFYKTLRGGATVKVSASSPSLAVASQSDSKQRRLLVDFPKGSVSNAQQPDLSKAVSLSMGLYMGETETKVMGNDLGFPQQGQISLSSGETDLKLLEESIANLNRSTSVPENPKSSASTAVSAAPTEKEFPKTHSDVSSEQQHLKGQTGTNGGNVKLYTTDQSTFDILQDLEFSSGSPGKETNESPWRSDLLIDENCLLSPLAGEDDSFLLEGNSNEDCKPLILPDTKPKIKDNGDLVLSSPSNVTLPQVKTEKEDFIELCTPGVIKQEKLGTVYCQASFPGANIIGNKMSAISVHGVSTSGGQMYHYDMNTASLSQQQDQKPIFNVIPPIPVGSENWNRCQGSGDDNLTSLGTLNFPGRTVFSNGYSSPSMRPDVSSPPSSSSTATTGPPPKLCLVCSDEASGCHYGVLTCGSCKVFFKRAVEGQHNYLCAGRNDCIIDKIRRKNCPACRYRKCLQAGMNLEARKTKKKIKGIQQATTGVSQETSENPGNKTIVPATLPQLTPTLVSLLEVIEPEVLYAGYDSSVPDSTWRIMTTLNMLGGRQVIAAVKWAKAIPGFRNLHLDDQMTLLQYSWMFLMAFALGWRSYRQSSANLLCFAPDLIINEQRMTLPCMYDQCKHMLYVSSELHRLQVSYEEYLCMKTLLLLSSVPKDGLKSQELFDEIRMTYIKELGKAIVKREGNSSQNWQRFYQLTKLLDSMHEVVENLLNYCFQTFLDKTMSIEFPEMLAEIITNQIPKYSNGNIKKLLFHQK

[4] = qHTS Assay for Identification of Small Molecule Agonists for Hypoxia Response Element Signaling Pathway (AID 914; active = well fitted activation curve with a large enough effect in the signal ratio, with a control signal flat, not every such curve was filed as active; the % refers to the signal ratio; also: potency is read from the fitted curve at half-maximal effect; as to activation: % of control where 0% means no effect); conditions: ME-180 (cervical carcinoma) HRE-bla reporter, beta-lactamase ratio, CoCl2, 17 h; activation: hits give high values
How it was run: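 AC50 values come from titration-series %Activity, taken as the 460/530nm ratio of CCF4 fluorescence (excitation 405nm). CellSensor HRE-bla ME-180 cells were treated 17 hours at 37 C with compound plus an EC50 level of CoCl2.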

[5] = target: Glucocorticoid receptor (Homo sapiens) (UniProt P04150); experiment: GR-EFC Redistribution (AID 451; calls by dose curve; also: potency is read from the fitted curve at half-maximal effect); conditions: CHO-K1 GR-EFC translocation, beta-gal luminescence, 2 h
How it was run: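 CHO-K1 cells stably expressing nuclear-localized β-gal enzyme acceptor and GR fused C-terminally to the enzyme donor fragment; ligand-driven nuclear translocation restores β-gal by complementation. Compounds titrated up to 46 uM final, 2 h at 37 °C; luminescence read.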

[6] = target: Mitogen-activated protein kinase 10 (Mus musculus) (UniProt Q61831); experiment: JNK3 AlphaScreen Assay (AID 530);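 also: kinase came from lysate of stimulated human HepG2 cells; signal reports phosphorylation of biotinylated GST-cJun 1-79 at Ser73 with 10 µM ATP; % is scaled to controls: 0 for no effect and ±100 for the full control effect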
How it was run: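 JNK3 came from HepG2 lysates pre-activated with IL-1beta and TNF-alpha and phosphorylated biotinylated GST-cJun (1-79) at 10 uM ATP, pH 7.6, room temperature. Compounds were titrated. AlphaScreen signal used anti-phospho-cJun (Ser73) antibody.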

[7] = target: 3',5'-cyclic-AMP phosphodiesterase 4B (Homo sapiens) (UniProt Q07343); experiment: qHTS Assay for Inhibitors of PDE-IV (AID 607; active = well fitted activation curve with a large enough effect in the main read-out, with a control signal flat, not every such curve was filed as active; also: % of control where 0% means no effect)
3',5'-cyclic-AMP phosphodiesterase 4B (Homo sapiens), sequence (Q07343 whole entry, looked up): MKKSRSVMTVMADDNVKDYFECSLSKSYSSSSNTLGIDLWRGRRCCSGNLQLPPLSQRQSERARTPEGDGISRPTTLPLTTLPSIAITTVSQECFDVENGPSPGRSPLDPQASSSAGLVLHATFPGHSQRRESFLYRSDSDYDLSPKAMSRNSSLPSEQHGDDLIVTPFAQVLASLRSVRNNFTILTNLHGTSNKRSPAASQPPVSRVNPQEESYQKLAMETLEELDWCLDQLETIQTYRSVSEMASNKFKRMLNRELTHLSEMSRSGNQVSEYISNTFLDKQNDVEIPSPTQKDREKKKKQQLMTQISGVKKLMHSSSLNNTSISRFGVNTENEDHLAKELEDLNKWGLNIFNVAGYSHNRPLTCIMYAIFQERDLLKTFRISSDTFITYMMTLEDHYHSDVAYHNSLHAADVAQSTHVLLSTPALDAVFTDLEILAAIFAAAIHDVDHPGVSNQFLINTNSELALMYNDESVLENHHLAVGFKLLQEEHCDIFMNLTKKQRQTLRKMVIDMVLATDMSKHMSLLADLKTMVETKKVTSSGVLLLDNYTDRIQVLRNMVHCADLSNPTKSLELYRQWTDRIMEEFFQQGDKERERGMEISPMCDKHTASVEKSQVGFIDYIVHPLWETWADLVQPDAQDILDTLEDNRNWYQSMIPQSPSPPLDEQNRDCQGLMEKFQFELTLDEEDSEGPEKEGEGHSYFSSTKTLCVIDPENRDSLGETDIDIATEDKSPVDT
How it was run: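 HEK293 ACTOne cells with CNG channel (1000/well), endogenous PDE4; membrane potential dye, compounds up to 22.9 uM final. Fluorescence Ex 535/Em 590; RO 20-1724 (100 uM final) as reference.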

[8] = target: Guanine nucleotide-binding protein G(i) subunit alpha-1 (Homo sapiens) (UniProt P63096); experiment: qHTS Assay for Inhibitors of RGS12 GoLoco Motif Activity (Green Fluorophore) (AID 879; active = well fitted curve in the direction sought with a large enough effect; an effect the other way counts as inactive or inconclusive;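 also: 0% = labeled peptide with Gαi1 and full inhibition = labeled peptide alone without protein; negative values mean loss of peptide binding seen as reduced polarization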)
Guanine nucleotide-binding protein G(i) subunit alpha-1 (Homo sapiens), sequence (P63096 whole entry, looked up): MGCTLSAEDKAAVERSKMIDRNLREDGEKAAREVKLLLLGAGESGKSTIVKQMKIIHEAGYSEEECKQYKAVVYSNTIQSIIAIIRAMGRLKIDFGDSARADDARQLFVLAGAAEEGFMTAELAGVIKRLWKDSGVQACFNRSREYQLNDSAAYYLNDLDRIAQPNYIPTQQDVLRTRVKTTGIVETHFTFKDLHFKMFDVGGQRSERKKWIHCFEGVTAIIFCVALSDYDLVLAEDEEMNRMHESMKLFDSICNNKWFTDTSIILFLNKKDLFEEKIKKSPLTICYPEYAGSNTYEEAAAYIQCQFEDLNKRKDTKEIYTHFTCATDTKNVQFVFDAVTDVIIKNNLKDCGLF
How it was run: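 Fluorescence polarization assay: 50 nM Gαi1 with 10 nM FITC-labeled RGS12 GoLoco peptide in 10 mM Tris pH 7.5, 150 mM NaCl, 0.1 mM GDP, 0.05% NP40, 10 min at room temperature with compound.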

[9] = qHTS Assay for Identification of Small Molecule Antagonists for NFkB Signaling Pathway (AID 895; active = well fitted inhibition curve with a large enough effect in the signal ratio, with a control signal flat, not every such curve was filed as active; the % refers to the signal ratio; also: potency is read from the fitted curve at half-maximal effect)
How it was run: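 NFkB-bla ME-180 cervical carcinoma cells with beta-lactamase reporter under NFkB response element; compounds added, then TNF alpha at 10 pM final (EC50), 5 h at 37 C. LiveBLAzer substrate 2 h, room temperature; emission 460/530 nm at 405 nm excitation.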

[10] = qHTS Assay for Identification of Small Molecule Agonists for Thrombopoietin (TPO) Signaling Pathway (AID 917; active = well fitted curve in the direction sought with a large enough effect; an effect the other way counts as inactive or inconclusive; also: % is scaled to controls: 0 for no effect and ±100 for the full control effect)
How it was run: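 Luminescence from a Glycoprotein IIb promoter–driven luciferase reporter served as read-out in murine Ba/F3 cells carrying the human TPO receptor. Cells, deprived of IL-3 overnight, received compounds with 26 pM TPO and were incubated 24 hrs at 37 C.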

[11] = target: Muscarinic acetylcholine receptor M1 (Rattus norvegicus) (UniProt P08482); experiment: qHTS Assay for Antagonists of Acetylcholine Muscarinic M1 Receptor: Kinetic Measurement of Intracellular Calcium Response (AID 943; active = well fitted curve in the direction sought with a large enough effect; an effect the other way counts as inactive or inconclusive;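 also: Fluo-4 calcium signal as peak divided by basal fluorescence over 4 min; nearly all actives have a fitted effect of over 75% in size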)
Muscarinic acetylcholine receptor M1 (Rattus norvegicus), sequence (P08482 whole entry, looked up): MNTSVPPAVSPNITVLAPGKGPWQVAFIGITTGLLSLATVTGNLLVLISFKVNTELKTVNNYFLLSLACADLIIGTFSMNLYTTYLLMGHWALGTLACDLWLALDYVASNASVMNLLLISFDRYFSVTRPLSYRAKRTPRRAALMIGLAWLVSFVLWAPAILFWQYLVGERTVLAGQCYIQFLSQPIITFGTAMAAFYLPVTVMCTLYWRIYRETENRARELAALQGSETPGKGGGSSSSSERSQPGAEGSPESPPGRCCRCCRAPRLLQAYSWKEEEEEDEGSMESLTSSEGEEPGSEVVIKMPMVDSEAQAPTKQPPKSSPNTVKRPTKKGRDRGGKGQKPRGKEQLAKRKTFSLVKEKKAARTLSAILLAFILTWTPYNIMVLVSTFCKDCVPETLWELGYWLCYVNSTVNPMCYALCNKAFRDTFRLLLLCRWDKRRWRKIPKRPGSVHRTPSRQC
How it was run: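 Intracellular calcium flux, recorded with Fluo-4 in a kinetic plate reader, served as signal; the response to carbachol at EC80 (100 nM final) was taken as maximal over minimal fluorescence after a 10 min compound pre-incubation in rat M1-CHO cells.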

[12] = target: Muscarinic acetylcholine receptor M1 (Rattus norvegicus) (UniProt P08482); experiment: qHTS Assay for Antagonists of Acetylcholine Muscarinic M1 Receptor: Measurement of IP-One Response (AID 944; active = well fitted curve in the direction sought with a large enough effect; an effect the other way counts as inactive or inconclusive; also: nearly all actives have a fitted effect of over 75% in size)
How it was run: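 Steps: plate transfected CHO-M1 cells overnight; add test compound, 10 min; add carbachol (200 nM, EC80) in stimulation buffer with LiCl; incubate 30 min; add labelled IP1 tracer and anti-IP1 antibody in lysis buffer; read HTRF after 10 min.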

[13] = target: Pyruvate kinase (Leishmania mexicana) (UniProt Q27686); experiment: qHTS Validation Assay for Inhibitors of Leishmania Mexicana Pyruvate Kinase (AID 945; active = well fitted curve in the direction sought with a large enough effect; an effect the other way counts as inactive or inconclusive;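 also: 0% = DMSO only neutral control wells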)
Pyruvate kinase (Leishmania mexicana), sequence (Q27686 2-499 E452W): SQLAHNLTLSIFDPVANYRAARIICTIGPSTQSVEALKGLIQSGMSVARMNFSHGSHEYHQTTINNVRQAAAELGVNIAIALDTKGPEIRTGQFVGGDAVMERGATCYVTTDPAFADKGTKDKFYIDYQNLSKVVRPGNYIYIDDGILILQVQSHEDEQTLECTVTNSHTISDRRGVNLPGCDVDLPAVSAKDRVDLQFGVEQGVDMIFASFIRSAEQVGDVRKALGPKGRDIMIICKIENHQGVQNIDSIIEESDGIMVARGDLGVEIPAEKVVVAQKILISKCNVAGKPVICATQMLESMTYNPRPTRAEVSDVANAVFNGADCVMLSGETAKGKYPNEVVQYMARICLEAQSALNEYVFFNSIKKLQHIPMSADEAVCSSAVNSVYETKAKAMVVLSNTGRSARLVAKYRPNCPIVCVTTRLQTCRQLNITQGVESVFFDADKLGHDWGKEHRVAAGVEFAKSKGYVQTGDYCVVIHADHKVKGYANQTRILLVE
How it was run: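 Purified LmPYK (E451W mutant, 0.2 nM) was incubated 1 h at room temperature with 0.5 mM PEP and 0.1 mM ADP in 50 mM imidazole pH 7.2, 50 mM KCl, 7 mM MgCl2; ATP formed was read by PKLight luminescence, normalized to DMSO wells.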

[14] = target: Pyruvate kinase PKM (Homo sapiens) (UniProt P14618); experiment: qHTS Assay for Activators of Human Muscle Pyruvate Kinase (AID 954; active = well fitted curve in the direction sought with a large enough effect, not every such curve was filed as active;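 also: 0% = uninhibited enzyme and -100% = no enzyme or full thiadiazolimine inhibition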)
Pyruvate kinase PKM (Homo sapiens), sequence (P14618 whole entry, looked up): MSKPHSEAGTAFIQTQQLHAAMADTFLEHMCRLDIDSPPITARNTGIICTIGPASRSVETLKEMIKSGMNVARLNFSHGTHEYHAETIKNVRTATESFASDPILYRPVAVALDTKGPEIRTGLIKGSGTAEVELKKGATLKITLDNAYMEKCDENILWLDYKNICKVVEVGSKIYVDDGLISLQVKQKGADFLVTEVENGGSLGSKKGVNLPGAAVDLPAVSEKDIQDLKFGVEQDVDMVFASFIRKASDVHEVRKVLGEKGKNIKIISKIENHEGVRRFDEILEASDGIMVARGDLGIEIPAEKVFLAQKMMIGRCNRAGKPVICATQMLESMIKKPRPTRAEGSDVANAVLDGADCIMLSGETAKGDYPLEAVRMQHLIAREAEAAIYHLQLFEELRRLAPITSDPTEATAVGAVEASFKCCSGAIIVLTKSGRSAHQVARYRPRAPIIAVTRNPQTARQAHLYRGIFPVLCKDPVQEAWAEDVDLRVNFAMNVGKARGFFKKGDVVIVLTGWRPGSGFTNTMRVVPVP
How it was run: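 Purified human PKM2 (0.1 nM) with 0.5 mM PEP (Km) and 0.1 mM ADP in 50 mM imidazole pH 7.2, KCl, MgCl2, 1 h at room temperature; ATP formed read by coupled luciferase luminescence. Normalized to no-enzyme/110 uM thiadiazolimine inhibition; 0.3 nM enzyme column for activation.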

[15] = target: Alpha-galactosidase A (Homo sapiens) (UniProt P06280); experiment: Counterscreen for Glucocerebrosidase Inhibitors: qHTS Assay for Human alpha-Galactosidase at pH 4.5 (AID 992; active = well fitted curve in the direction sought with a large enough effect; an effect the other way counts as inactive or inconclusive; also: 0% is about no effect)
Alpha-galactosidase A (Homo sapiens), sequence (P06280 whole entry, looked up): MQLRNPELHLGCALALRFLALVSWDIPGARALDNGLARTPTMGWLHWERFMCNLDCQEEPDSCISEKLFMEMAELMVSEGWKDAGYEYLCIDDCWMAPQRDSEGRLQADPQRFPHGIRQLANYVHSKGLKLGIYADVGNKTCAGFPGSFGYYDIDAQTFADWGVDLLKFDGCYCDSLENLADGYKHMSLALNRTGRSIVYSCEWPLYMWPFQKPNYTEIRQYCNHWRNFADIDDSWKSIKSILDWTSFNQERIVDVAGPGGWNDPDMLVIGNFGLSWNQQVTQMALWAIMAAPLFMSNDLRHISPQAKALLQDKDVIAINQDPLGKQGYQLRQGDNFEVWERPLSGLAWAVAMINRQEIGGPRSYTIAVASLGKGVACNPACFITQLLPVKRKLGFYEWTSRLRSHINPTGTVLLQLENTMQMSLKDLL
How it was run: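 Human enzyme (2 nM) with 80 uM 4-methylumbelliferyl alpha-D-galactopyranoside in 50 mM citric acid, 0.005% Tween-20, pH 4.5, 20 min at room temperature. Compounds 0.7 nM–77 uM; fluorescence Ex 365/Em 440 after pH 10 stop; AC50 from Hill fits.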

Cc1cc(C)c(-n2c(O)c(C=NCCN3CCOCC3)c(=O)[nH]c2=O)c(C)c1
inactive: activity change, negative = inhibition [1] 7.98% | activity, negative = inhibition [2] 4.18% | Potency [3] > 20.6 µM | activation [4] -6.53%

O=C(O)CCc1cc(I)c(Oc2ccc(O)c(I)c2)c(I)c1
inactive: activity, negative = inhibition [2] -5.45% | Potency [3] > 20.6 µM

Nc1ncnc2c1ncn2[C@@H]1O[C@@H](CO)[C@H](O)[C@@H]1O
active: Potency [9] 4.47 µM
inactive: activity change, negative = inhibition [1] 4.32% [at 38 µM] | Potency [3] > 46 µM | Potency [5] > 46 µM | Potency [6] | Potency [7] | outcome [8] | Potency [10] | Potency [11] | Potency [12] | Potency [13] | outcome [14] | outcome [15]

CSc1nc(N)c(C#N)c(-c2ccccc2Cl)c1C#N
inactive: activity change, negative = inhibition [1] 19.4% | Potency [3] > 20.6 µM

N#CC1=C(SCC(=O)c2ccc(Cl)cc2)NC2=C(C(=O)CCC2)C1c1ccco1 (stereo not drawn)
inactive: activity change, negative = inhibition [1] -22.4% | Potency [3] > 20.6 µM

Clc1ccccc1CN(Cc1ccccc1)c1ncnc2nc[nH]c12
inactive: activity, negative = inhibition [2] -10.3% | Potency [3] > 20.6 µM

Cc1cc(-c2cc(-c3ccc(Cl)cc3)nc(N)c2C#N)co1
active: Potency [4] 7.94 µM
inactive: activity change, negative = inhibition [1] 14.5% | Potency [3] > 20.6 µM
